Reference: PubChem BioAssay AID1159580 (chemical genetic matrix, 2015)
Values joined by “and” are separate entries in the source; they are usually repeats but may differ in a detail not shown here. Equal values may be shown once. Hit rate of the full screen: of about 5,500 compounds, about 2,000 (36%) were called active. About 18% were inconclusive and are not listed. Cut-off read from the data, not from the text of the source: active = normalized growth mostly below about 0.91 (no sharp cut-off); inconclusive = no clear call, values can overlap the other calls; inactive = mostly above about 0.92. The list shows a part of the results.

Assay: chemical genetic growth profiling, strain panel (AID 1159580);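 note: tested at 20 µM; growth read once vehicle control cultures reached saturation at 30 °C; 1 = growth at the plate median or of vehicle wells; lower values mean less growth of the strain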
Conditions: S. cerevisiae deletion strains, growth OD

Measured: normalized growth

Nc1ccn(C2O[C@H](CO)[C@@H](O)[C@H]2O)c(=O)n1 (some centres undefined)
inactive: locus YAL021C, strain ccr4, active compounds read low 0.985 | locus YAL026C, strain drs2, active compounds read low 0.983 | locus YAL030W, strain snc1, active compounds read low 0.982 | locus YBL061C, strain skt5, active compounds read low 0.996 | locus YBR009C, strain hhf1, active compounds read low 0.997 | locus YBR021W, strain FUR4, active compounds read low 1.02 | locus YBR023C, strain chs3, active compounds read low 1 | locus YBR171W, strain sec66, active compounds read low 0.991 | locus YBR229C, strain ROT2, active compounds read low 0.997 | locus YBR231C, strain swc5, active compounds read low 0.987 | locus YBR279W, strain paf1, active compounds read low 0.995 | locus YCL011C, strain gbp2, active compounds read low 0.991 | locus YCL016C, strain dcc1, active compounds read low 1 | locus YCL029C, strain bik1, active compounds read low 1.01 | locus YCL061C, strain MRC1, active compounds read low 0.992 | locus YCL069W, strain vba3, active compounds read low 0.992 | locus YCR088W, strain abp1, active compounds read low 0.985 | locus YDL005C, strain med2, active compounds read low 0.983 | locus YDL035C, strain GPR1, active compounds read low 1.01 | locus YDL040C, strain nat1, active compounds read low 0.987 | locus YDL074C, strain BRE1, active compounds read low 1.03 | locus YDL101C, strain DUN1, active compounds read low 1.02 | locus YDL185W, strain tfp1, active compounds read low 1.03 | locus YDL192W, strain arf1, active compounds read low 1.01 | locus YDR001C, strain nth1, active compounds read low 0.977 | locus YDR069C, strain doa4, active compounds read low 0.992 | locus YDR101C, strain arx1, active compounds read low 1.03 | locus YDR137W, strain rgp1, active compounds read low 0.982 | locus YDR150W, strain NUM1, active compounds read low 0.962 | locus YDR159W, strain sac3, active compounds read low 0.982 | locus YDR162C, strain NBP2, active compounds read low 1 | locus YDR195W, strain ref2 0.974 | locus YDR297W, strain sur2, active compounds read low 0.982 | locus YDR318W, strain mcm21, active compounds read low 0.998 | locus YDR334W, strain swr1, active compounds read low 0.981 | locus YDR335W, strain msn5, active compounds read low 0.982 | locus YDR388W, active compounds read low 1 | locus YDR392W, strain spt3, active compounds read low 0.995 | locus YDR502C, strain sam2, active compounds read low 1.01 | locus YEL003W, strain gim4, active compounds read low 0.99 | locus YEL037C, strain rad23, active compounds read low 0.991 | locus YEL061C, strain CIN8 (second series), active compounds read low 0.983 | locus YEL061C, strain CIN8, active compounds read low 1.01 | locus YER015W, strain faa2, active compounds read low 1.01 | locus YER016W, strain bim1, active compounds read low 0.987 | locus YER110C, active compounds read low 1.01 | locus YER111C, strain swi4, active compounds read low 0.982 | locus YER155C, strain BEM2 (second series), active compounds read low 0.975 | locus YER155C, strain BEM2, active compounds read low 1 | locus YER167W, strain BCK2, active compounds read low 0.987 | locus YFR010W, strain ubp6, active compounds read low 0.972 | locus YGL078C, strain dbp3, active compounds read low 1.01 | locus YGL086W, strain mad1, active compounds read low 1.03 | locus YGL167C, strain pmr1, active compounds read low 0.997 | locus YGL173C, strain kem1, active compounds read low 0.995 | locus YGL227W, strain vid30, active compounds read low 0.993 | locus YGL240W, strain doc1, active compounds read low 1.01 | locus YGL248W, strain PDE1, active compounds read low 0.991 | locus YGL253W, strain hxk2, active compounds read low 0.996 | locus YGR078C, strain PAC10, active compounds read low 1.02 | locus YGR135W, strain pre9, active compounds read low 1 | locus YGR252W, strain gcn5, active compounds read low 0.993 | locus YHR013C, strain ard1, active compounds read low 1.01 | locus YHR027C, strain rpn1, active compounds read low 0.989 | locus YHR030C, strain SLT2, active compounds read low 1.01 and 1 | locus YHR079C, strain IRE1 (second series), active compounds read low 1 | locus YHR079C, strain IRE1, active compounds read low 0.995 | locus YHR094C, strain hxt1, active compounds read low 1.01 | locus YHR129C, strain ARP1, active compounds read low 1.01 | locus YHR142W, strain chs7, active compounds read low 0.999 | locus YHR200W, strain rpn10, active compounds read low 1.02 | locus YIL066C, strain RNR3, active compounds read low 0.995 | locus YIL073C, strain SPO22, active compounds read low 1.02 | locus YIL125W, strain kgd1, active compounds read low 1.01 | locus YIR030C, strain dcg1, active compounds read low 1.01 | locus YJL092W, strain hpr5, active compounds read low 0.988 | locus YJL095W, strain BCK1 (second series), active compounds read low 0.995 | locus YJL095W, strain BCK1, active compounds read low 1.06 and 1 | locus YJL115W, strain asf1, active compounds read low 0.975 | locus YJL129C, strain trk1, active compounds read low 0.995 | locus YJL134W, strain LCB3, active compounds read low 0.999 | locus YJL154C, strain vps35, active compounds read low 0.978 | locus YJL164C, strain tpk1, active compounds read low 1 | locus YJL166W, strain qcr8, active compounds read low 0.999 | locus YJL168C, strain set2, active compounds read low 0.999 | locus YJL187C, strain SWE1 (second series), active compounds read low 1.04 | locus YJL187C, strain SWE1, active compounds read low 0.987 | locus YJR043C, strain POL32, active compounds read low 1 | locus YJR066W, strain TOR1, active compounds read low 0.909
